According to the supplement of paper PMC8387472:
Structures can show the parent of a compound that is named as a salt. ± gives the standard deviation of the averaged measurements.

Test system: mESC LDLR-Dup GFP reporter (SpCas9 MH-deletion repair)
Test: fraction of GFP+ cells relative to DMSO control (fold change); higher = more MH-deletion repair to in-frame LDLR (or more editing)
Conditions: 2 µM; 7 days post-transfection

`CC(C)(Oc1ccc(C2CC2(Cl)Cl)cc1)C(=O)O` (stereo not given) [Ciprofibrate] and `CC(C)(Oc1ccc(CCNC(=O)c2ccc(Cl)cc2)cc1)C(=O)O` [Bezafibrate] are within error of each other in “fraction of GFP+ cells” value: 1.74 ± 0.1 for the first, 1.52 ± 0.58 for the second.

`O=c1c(O)c(-c2ccc(O)c(O)c2)oc2cc(O)cc(O)c12` [Quercetin] and `Cc1cc(O)c2c(c1)C(=O)c1cc(O)cc(O)c1C2=O` [Emodin] are within error of each other in “fraction of GFP+ cells” value: 1.4 ± 0.93 for the first, 1.12 ± 0.16 for the second.

`O=c1ccn([C@@H]2O[C@H](CO)[C@@H](O)[C@H]2O)c(=O)[nH]1` [Uridine] and `Nc1ncnc2c1ncn2[C@@H]1O[C@H](CO)[C@@H](O)[C@@H]1O` [Vidarabine] are within error of each other in “fraction of GFP+ cells” value: 1.24 ± 0.54 for the first, 1.26 ± 0.36 for the second.

`CN(C)c1nc(N(C)C)nc(N(C)C)n1` [Altretamine] and `CN(C)/N=N/c1[nH]cnc1C(N)=O` [Dacarbazine] are within error of each other in “fraction of GFP+ cells” value: 1.41 ± 0.41 for the first, 1.01 ± 0.49 for the second.

Going from `C=C1CC[C@H](O)C/C1=C/C=C1\CCC[C@]2(C)[C@@H]([C@H](C)/C=C/[C@H](C)C(C)C)CC[C@@H]12` [Vitamin D2] to `CC(C)(O)C1CCC(C)(C2C(O)CC3(C)C4CC(O)C5C(C)(C)C(O)CCC56CC46CCC23C)O1` (stereo not given) [Cyclogalegenol], the “fraction of GFP+ cells” value falls from 1.43 ± 0.26 to 0.875 ± 0.24.

Compared with `Cn1cc(C(=O)Nc2ccc3c(c2)OCCO3)c2ccccc2c1=O`, `CS(=O)(=O)c1ccc(-c2cnc(N)c(C(=O)Nc3ccccc3)n2)cc1` is lower in “fraction of GFP+ cells” value: 1.33 ± 0.53 for the first, 0.582 ± 0.061 for the second.

`N#Cc1ccc2ncnc(NCCc3ccccc3)c2c1` [Senexin A] and `Cc1ccc(CNc2ncnc3ccc(-c4ccc(CO)o4)cc23)o1` are within error of each other in “fraction of GFP+ cells” value: 0.863 ± 0.11 for the first, 1.08 ± 0.19 for the second.

`CC1CCc2cc(F)cc3c(=O)c(C(=O)O)cn1c23` (stereo not given) [Flumequine] and `COc1c(N2CCNC(C)C2)c(F)cc2c(=O)c(C(=O)O)cn(C3CC3)c12` (stereo not given) [Gatifloxacin] are within error of each other in “fraction of GFP+ cells” value: 0.977 ± 0.12 for the first, 0.995 ± 0.12 for the second.

`CN(C)C(=O)c1cc2cnc(Nc3ccc(N4CCNCC4)cn3)nc2n1C1CCCC1` [Ribociclib (LEE011)] and `CNC1CCCN(c2c(F)cc3c(=O)c(C(=O)O)cn(C4CC4)c3c2OC)C1` (stereo not given) [Balofloxacin] are within error of each other in “fraction of GFP+ cells” value: 1.04 ± 0.21 for the first, 0.978 ± 0.15 for the second.

`CC1=CC(=O)c2ccccc2C1=O` [Menadione] and `CC(=O)c1cc([N+](=O)[O-])c(Sc2cccc(Cl)c2Cl)s1` are within error of each other in “fraction of GFP+ cells” value: 1.27 ± 0.36 for the first, 0.919 ± 0.038 for the second.

Going from `COc1cc(Br)c(Nc2nc(-c3c(C)nc4ncccn34)cs2)c(Br)c1` to `COc1cc2ncnc(-n3nc(-c4ccccn4)nc3N)c2cc1OC`, the “fraction of GFP+ cells” value rises from 0.111 ± 0.028 to 0.973 ± 0.34.

`O=C(Nc1ccc(Cl)cc1)C1CCCN(C(=O)c2cccc(-c3ccco3)c2)C1` (stereo not given) and `O=C(O)c1ccc2c(c1)nc(Nc1cccc(Cl)c1)c1ccncc12` [Silmitasertib (CX-4945)] are within error of each other in “fraction of GFP+ cells” value: 0.756 ± 0.13 for the first, 0.655 ± 0.32 for the second.

Compared with `COc1c2ccoc2cc2oc(=O)ccc12` [Bergapten], `O=c1c(-c2ccc(O)cc2)coc2cc(O)ccc12` [Daidzein] is lower in “fraction of GFP+ cells” value: 0.969 ± 0.32 for the first, 0.115 ± 0.039 for the second.

`CCCCCCCCCCCCCC(=S)NCCCC[C@H](NC(=O)OCc1ccccc1)C(=O)Nc1ccccc1` [Thiomyristoyl] and `CCCCCCCCC/C(=C\C1=C(C)C(=O)C(OC)=C(OC)C1=O)C(=O)O` are within error of each other in “fraction of GFP+ cells” value: 0.948 ± 0.9 for the first, 1.19 ± 0.5 for the second.

Going from `COc1nc(N)nc2c1ncn2[C@@H]1O[C@H](CO)[C@@H](O)[C@@H]1O` [Nelarabine] to `O=c1[nH]c(=O)n([C@H]2C[C@H](O)[C@@H](CO)O2)cc1C(F)(F)F` [Trifluridine], the “fraction of GFP+ cells” value rises from 1.12 ± 0.14 to 2.69.

`COc1cc(Cc2cnc(N)nc2N)cc(OC)c1OC` [Trimethoprim] and `C#Cc1cccc(Nc2ncnc3cc(OC)c(OCCCCCCC(=O)NO)cc23)c1` are within error of each other in “fraction of GFP+ cells” value: 0.773 ± 0.079 for the first, 0.66 ± 0.054 for the second.

`CC(C)(O)[C@@H]1CC[C@](C)([C@H]2[C@@H](O)C[C@@]3(C)[C@@H]4C[C@H](O)[C@H]5C(C)(C)[C@@H](O)CC[C@@]56C[C@@]46CC[C@]23C)O1` [Cycloastragenol] and `CC(C)OC(=O)[C@H](C)N[P@](=O)(OC[C@H]1O[C@@H](n2ccc(=O)[nH]c2=O)[C@](C)(F)[C@@H]1O)Oc1ccccc1` [Sofosbuvir (PSI-7977, GS-7977)] are within error of each other in “fraction of GFP+ cells” value: 0.966 ± 0.08 for the first, 1.03 ± 0.4 for the second.

`NCCOc1cc(C(=O)Nc2cc(OCCN)c3ccccc3n2)nc(C(=O)Nc2cc(OCCN)c3ccccc3n2)c1` [Pyridostatin Trifluoroacetate Salt] and `O=C(NCc1ccccc1)c1csc(Nc2ccncn2)n1` [Thiazovivin] are within error of each other in “fraction of GFP+ cells” value: 0.824 for the first, 0.987 ± 0.18 for the second.

`O=c1[nH]c(=O)n(C2CCCO2)cc1F` (stereo not given) and `NC[C@@](O)(c1ccc(Cl)cc1)c1ccc(-c2cn[nH]c2)cc1` are within error of each other in “fraction of GFP+ cells” value: 1.06 ± 0.28 for the first, 1.33 ± 0.93 for the second.

`N#CSc1cc(SC#N)c(N)nc1N` and `COc1ccc(-c2nc(-c3cc(C(F)(F)F)cc(C(F)(F)F)c3)n(Cc3ccc(C(N)=O)cc3)c2-c2ccc(OC)cc2)cc1` [Apoptozole] are within error of each other in “fraction of GFP+ cells” value: 1.23 ± 0.14 for the first, 1.14 ± 0.37 for the second.
